Results reported in PubChem BioAssay AID1053119 (Broad Institute, 2014).
Results with a measured potency or affinity are listed apart. Inconclusive results are not listed. A number with no mark means an inactive call.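 How the source made its calls: active means signal loss from cell killing with fitted potency at or below twice the top valid dose; inconclusive means flat drop of 30 to 70%, or unreliable curve fit; inactive means opposite direction, flat within 30%, or weaker potency.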

assay: A549 cell cytotoxicity, dose response, cytotoxicity control, cherry-picks, 26 µM top dose (AID 1053119); conditions: A549 viability, CellTiter-Glo ATP luminescence, 72 h; series mostly up to 26 µM; activity change, negative = cytotoxicity: at the top concentration;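 further: 0% = neutral control wells and -100% = 10 µM mitoxantrone wells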

| SMILES | activity change, negative = cytotoxicity |
| --- | --- |
| O=C(CC1Nc2ccccc2NC1=O)Nc1ccc2c(c1)OCO2 (configuration not stated) | -10.1% |
| Cc1cccc(NC(=O)c2ccc(S(=O)(=O)N3CCCCC3)cc2)n1 | -1.35% |
| C[C@H](O)C#Cc1ccc2c(c1)O[C@H](CN(C)C)[C@H](C)CN([C@@H](C)CO)S2(=O)=O | 1.47% |
| O=C(CCC(=O)c1cccs1)NCc1cccnc1 | 2.94% |
| CC(=O)Nc1cccc(-c2ccnc3c2CC(C)(C(=O)Nc2cccc(C(F)(F)F)c2)O3)c1 (configuration not stated) | -20% |
| CO[C@@H]1CN(C)C(=O)c2cc(NC(=O)Nc3ccc(Cl)c(Cl)c3)ccc2OC[C@H](C)NC[C@H]1C | 2.06% |
| COc1ccccc1N(CC(=O)N(CC(C)C)CC(C)C)S(=O)(=O)c1cccs1 | -13% |
| C[C@H](O)C#Cc1ccc2c(c1)O[C@H](CN(C)C)[C@@H](C)CN([C@@H](C)CO)S2(=O)=O | 4.25% |
| C[C@H]1CN([C@@H](C)CO)C(=O)c2cc(-c3ccccc3)cnc2O[C@H]1CN(C)C(=O)c1cccc(F)c1 | -9.13% |
| CO[C@H]1CN(C)C(=O)c2cc(NC(C)=O)ccc2OC[C@@H](C)N(C(=O)CN2CCOCC2)C[C@H]1C | -2.74% |
| CO[C@H]1CN(C)C(=O)c2cc(NC(=O)Nc3ccc(Cl)c(Cl)c3)ccc2OC[C@@H](C)NC[C@H]1C | -12.1% |
| O=S(=O)(c1ccccc1F)N1CC[C@@H]2[C@H]1c1cc(-c3cccc(F)c3)ccc1N[C@@H]2CO | -2.99% |
| O=S(=O)(c1cccc(F)c1)N1CC[C@@H]2[C@H]1c1cc(-c3cccc(F)c3)ccc1N[C@@H]2CO | -7.69% |
| Cc1cc(C)n2ncc(C(=O)NCc3ccc(Cl)cc3)c2n1 | -3.99% |
| COC(=O)C[C@@H]1CC[C@H]2[C@H](COc3ccc(NC(=O)Cc4cccs4)cc3C(=O)N2C)O1 | 1.35% [at 23.5 µM] |
| C[C@@H]1CN([C@H](C)CO)C(=O)c2cc(NC(=O)C3CCCCC3)ccc2O[C@H]1CN(C)Cc1ccc(-c2ccccc2)cc1 | -1.4% |
| COCC(=O)Nc1ccc2c(c1)C(=O)N(C)[C@@H]1CC[C@H](CC(=O)NCc3ccccc3Cl)O[C@H]1CO2 | 1.18% |
| Cc1ccccc1S(=O)(=O)N1CC[C@H]2[C@H](CO)Nc3ccc(-c4ccc(C#N)cc4)cc3[C@H]21 | -6.96% |
| COc1ccc(-c2oc3ncnc(NCCCN4CCOCC4)c3c2-c2ccc(OC)cc2)cc1 | -31% |

| SMILES | activity change, negative = cytotoxicity |
| --- | --- |
| COc1cccc(-c2ccc3c(c2)[C@H]2[C@H](CCN2S(=O)(=O)c2cccc(OC)c2)[C@@H](CO)N3)c1 | -4.15% |
| COc1ccccc1CC(=O)OC(C)C(=O)Nc1ccc(S(=O)(=O)N2CCCCC2)cc1 (configuration not stated) | 24.9% |
| COC(=O)C[C@H]1CC[C@H]2[C@H](COc3ccc(NC(=O)Cc4cccs4)cc3C(=O)N2C)O1 | -7.75% |
| COc1cccc(S(=O)(=O)N2CC[C@@H]3[C@H]2c2cc(-c4ccc(C#N)cc4)ccc2N[C@@H]3CO)c1 | -10.4% [at 23.5 µM] |
| Fc1cnc(N2CCN(c3ccccc3)CC2)nc1N1CCN(c2ccccc2)CC1 | 9.88% |
| O=C(Nc1ccccc1F)N1C[C@@H]2[C@H](c3ccccc31)[C@H](CO)N2C(=O)C1CCOCC1 | 8.24% [at 23.5 µM] |
| COCC(=O)Nc1ccc2c(c1)C(=O)N(C)[C@H]1CC[C@H](CC(=O)NCc3ccccc3Cl)O[C@@H]1CO2 | -12% [at 23.5 µM] |
| C[C@H](O)C#Cc1ccc2c(c1)O[C@@H](CN(C)C)[C@H](C)CN([C@@H](C)CO)S2(=O)=O | -2.13% |
| O=C(OCC(O)C(O)COC(=O)c1ccccc1)c1ccccc1 (configuration not stated) | -13.2% |
| C[C@@H]1CN([C@@H](C)CO)C(=O)c2cc(-c3ccccc3)cnc2O[C@@H]1CN(C)Cc1ccccc1 | -4.5% |
| C[C@@H]1CN([C@H](C)CO)C(=O)c2cc(NC(=O)CCCN(C)C)ccc2O[C@H]1CN(C)Cc1ccc(-c2ccccc2)cc1 | -1.25% |
| COc1ccc(CCNC(=O)C2CCN(Cc3nc(-c4ccccc4F)oc3C)CC2)cc1OC | 13.1% |
| COc1ncccc1C(=O)NC1CCCc2c1cnn2-c1ccc(C)c(C)c1 (configuration not stated) | -11.4% |
| C[C@H]1CN([C@@H](C)CO)C(=O)c2cc(NC(=O)CCCN(C)C)ccc2O[C@@H]1CN(C)Cc1ccc(-c2ccccc2)cc1 | -0.529% |
| N#Cc1ccc(-c2ccc3c(c2)[C@@H]2[C@@H](CCN2S(=O)(=O)c2cccc(F)c2)[C@@H](CO)N3)cc1 | -2.88% [at 23.5 µM] |
| C[C@@H]1CN([C@H](C)CO)C(=O)c2cc(-c3ccccc3)cnc2O[C@H]1CN(C)C(=O)c1cccc(F)c1 | -3.54% |
| O=S(=O)(c1cccc(F)c1)N1CC[C@H]2[C@H](CO)Nc3ccc(-c4cccc(F)c4)cc3[C@H]21 | -1.9% |
| CO[C@@H]1CN(C)C(=O)c2cc(NC(=O)Nc3ccc(Cl)c(Cl)c3)ccc2OC[C@H](C)NC[C@@H]1C | -4.37% |
